Results reported in PubChem BioAssay (NCATS).
Inconclusive results are not listed. Where a call stands in place of a potency, no number is given. Active and inactive are the calls of the source. Calls follow the shape of the dose curve; as a rule, active = well fitted inhibition curve with a large enough effect; inconclusive = small, poorly fitted or top-dose-only effect; inactive = no such curve, though single readings can be large or run the other way.

Assay: S16 Schwann cell PMP22 intronic element firefly luciferase assay (AID 624032); also: nearly all actives have a fitted effect of over 30% in size
Conditions: S16 rat Schwann cells, PMP22 element FLuc, 24 h; series mostly up to 57.5 µM
Outline: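 Rat S16 Schwann cells stably carrying firefly luciferase driven by a PMP22 intronic element, in 10% FBS, treated 24 h at 37 C. ONE-Glo luminescence normalized to PTC124 control and DMSO (0%); curves classed by r2, magnitude and activity.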
Potency is read from the fitted curve at half-maximal effect.

Q: Which Potency does the source give for CNC(C)(C)Cc1ccccc1 here?
A: inactive

Q: With O=C1OC(c2ccc(O)c(S(=O)(=O)O)c2)(c2ccc(O)c(S(=O)(=O)O)c2)c2c(Br)c(Br)c(Br)c(Br)c21 as the compound, how does the Potency read?
A: inactive

Q: For COc1c2c(cc3c1OCO3)CCN(C)C2, which Potency is on record?
A: inactive

Q: Which Potency does the source give for NC(=O)CS(=O)C(c1ccccc1)c1ccccc1 (centres undefined) here?
A: inactive

Q: Which Potency does the source give for CN1C(=O)NC(=O)C(C)(C2=CCCCC2)C1=O (centres undefined) here?
A: inactive

Q: Which Potency does the source give for COP(=S)(OC)Oc1ccc(S(=O)(=O)N(C)C)cc1 here?
A: inactive

Q: With COc1cccc([C@@]2(O)CCCC[C@@H]2CN(C)C)c1 as the compound, how does the Potency read?
A: inactive

Q: For O=c1[nH]oc2c1CCNC2, which Potency is on record?
A: inactive

Q: For c1ccc2c(c1)sc1ccccc12, which Potency is on record?
A: inactive

Q: Which Potency does the source give for CN1C(=O)CCS(=O)(=O)C1c1ccc(Cl)cc1 (centres undefined) here?
A: inactive

Q: For C[C@](O)(CS(=O)(=O)c1ccc(F)cc1)C(=O)Nc1ccc(C#N)c(C(F)(F)F)c1, which Potency is on record?
A: 16.1 µM (active)

Q: Which Potency does the source give for NNc1ccccc1 here?
A: inactive

Q: For C[C@]12CC[C@@H]3c4ccc(OC(=O)N(CCCl)CCCl)cc4CC[C@H]3[C@@H]1CC[C@@H]2O, which Potency is on record?
A: inactive

Q: Which Potency does the source give for COc1ccc2c(c1)C13CCCC[C@@H]1C(C2)N(C)CC3 (some centres undefined) here?
A: inactive

Q: For CCC1(c2ccccc2)C(=O)N(COC)C(=O)N(COC)C1=O, which Potency is on record?
A: inactive

Q: For CC(C)(C)NCC(O)c1cc(Cl)c(N)c(C(F)(F)F)c1 (centres undefined), which Potency is on record?
A: inactive

Q: For CN1CCC(O)(c2ccc(F)cc2)C(C(=O)c2ccc(F)cc2)C1 (centres undefined), which Potency is on record?
A: inactive

Q: For CCCCCCCCCC(=O)O[C@H]1CC[C@H]2[C@@H]3CCC4=CC(=O)CC[C@@H]4[C@H]3CC[C@]12C, which Potency is on record?
A: inactive

Q: With Cc1nnc2n1-c1ccc(Cl)cc1C(c1ccccc1)=NC2 as the compound, how does the Potency read?
A: inactive
